Records with an inconclusive call do not appear. Entries that show only a call come without a potency. Activity calls are given as the source filed them. Calls follow the shape of the dose curve; as a rule, active = well fitted cell-killing curve with a large enough effect; inconclusive = small, poorly fitted or top-dose-only effect; inactive = no such curve, though single readings can be large or run the other way.
Potency is read from the fitted curve at half-maximal effect.

One experiment in a line: qHTS of pediatric cancer cell lines to identify multiple opportunities for drug repurposing: Primary screen for Rh30 cells (AID 1347107). Also: nearly all actives have a fitted effect of over 75% in size. Particulars: Rh30 rhabdomyosarcoma viability, CellTiter-Glo luminescence, 48 h; series mostly up to 46 µM. Summed up: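 Viability after 48 h compound treatment at 37C, 500-1,000 cells/well, read as ATP luminescence with CellTiter-Glo. Primary screens used 11-point (MIPE, 0.78 nM-46 µM) or 8-point (NPC, 0.59 nM-46 µM) final concentrations; follow-up screens used 11-point dilutions.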
`O=C(NC[C@H](O)CO)c1ccncc1Nc1ccc(I)cc1F`: the Potency result was “inactive”.

On to `O[C@@H](COc1cccc2ncccc12)CN1CCN(C2c3ccccc3[C@@H]3[C@H](c4ccccc42)C3(F)F)CC1` (some centres undefined), for which the Potency is 16.6 µM (active).

Turning to `COc1c(C)c2c(c(O)c1CC=C(C)CCC(=O)OCCN1CCOCC1)C(=O)OC2`, the Potency entry is “inactive”.

Regarding `Cc1nc(C(=O)NCC(=O)O)c(O)c2ccc(Oc3ccccc3)cc12`, the Potency entry is “inactive”.

`CN[C@@H](C)[C@H]1[C@H](O)C[C@@]2(C)[C@@H]3CC[C@H]4C(C)(C)[C@@H](NC)CC[C@@]45C[C@@]35CC[C@]12C`: the Potency result is “inactive”.

As to `C=C[C@@H]1CN2CCC1C[C@@H]2C(O)c1ccnc2ccc(OC)cc12` (some centres undefined), the Potency entry is “inactive”.

As for `CC1CCN(c2cc(N3CCN(C)CC3)ccc2NC(=O)c2cc(C#N)c[nH]2)CC1`, the Potency entry was “inactive”.

Turning to `C#C[C@]1(O)CC[C@H]2[C@H]3CCc4cc(OC)ccc4[C@H]3CC[C@@]21C`, the Potency entry was “inactive”.

As for `O=C(Nc1ncc(SCCN2CCCC2)s1)[C@]1(c2ccc(S(=O)(=O)C3CC3)cc2)C[C@@H]1C1CCCCC1`, the Potency was 20.9 µM (active).

As to `CNC(=O)c1c(-c2ccc(F)cc2)oc2cc(N(CCO)S(C)(=O)=O)c(C3CC3)cc12`, the Potency entry was “inactive”.

In the case of `Oc1ccc(C=Cc2cc(O)cc(O)c2)cc1`, the Potency entry was “inactive”.

With `O=C(O)C1=CO[C@@H](O[C@@H]2O[C@H](CO)[C@H](O)[C@H](O)[C@H]2O)[C@@H]2C(CO)=CC[C@H]12`, the Potency result is “inactive”.

As for `C[C@H]1COC2=C1C(=O)C(=O)c1c2ccc2c1CCCC2(C)C`, the Potency entry is “inactive”.

With `CC(C)(OCc1nn(Cc2ccccc2)c2ccccc12)C(=O)O`, the Potency entry was “inactive”.

For the compound `CCNC(=O)CCCC=CC[C@@H]1[C@H](C=CC(O)CCc2ccccc2)[C@@H](O)C[C@@H]1O` (some centres undefined), the Potency result is “inactive”.

On to `CN(C)c1ccccc1CN1CCCN(Cc2ccccc2N(C)C)C1c1ccncc1`, for which the Potency result was “inactive”.

With `C[C@]12C=CC(=O)C=C1CC[C@@H]1[C@@H]2[C@@H](O)C[C@@]2(C)[C@@H]1CC[C@]2(O)C(=O)CO`, the Potency result is “inactive”.

On to `COc1ccnc(CS(=O)c2nc3ccc(OC(F)F)cc3[nH]2)c1OC` (centres undefined), for which the Potency result is “inactive”.

`CCC(=O)NCC[C@@H]1CCc2ccc3c(c21)CCO3`: the Potency entry is “inactive”.

As for `Cc1ccc2c(c1)c1c(n2CCc2ccc(C)nc2)CCN(C)C1`, the Potency entry is “inactive”.

Regarding `CC[C@H](C=C[C@@H](C)[C@H]1CC[C@H]2[C@@H]3CC=C4C[C@@H](O)CC[C@]4(C)[C@@H]3CC[C@]12C)C(C)C`, the Potency result is “inactive”.

As for `O=C1C(CCC(O)c2ccc(F)cc2)C(c2ccc(O)cc2)N1c1ccc(F)cc1` (centres undefined), the Potency entry is “inactive”.

In the case of `CN(C)CCOc1ccc(-c2nc(-c3ccc4c(c3)CCC4=NO)c(-c3ccncc3)[nH]2)cc1`, the Potency was 18.7 µM (active).

`C[C@@H]1[C@H](C)CC[C@]2(C(=O)O)CC[C@]3(C)C(=CC[C@@H]4[C@@]5(C)CC[C@H](O)C(C)(C)[C@H]5CC[C@]43C)[C@@H]12`: the Potency entry was “inactive”.

With `CC(=O)OCC(=O)[C@@]1(O)CC[C@H]2[C@@H]3CCC4=CC(=O)C=C[C@]4(C)[C@@H]3[C@@H](O)C[C@@]21C`, the Potency entry is “inactive”.

For `CC[C@H](C)C(=O)O[C@H]1C[C@H](O)C=C2C=C[C@H](C)[C@H](CC[C@@H](O)C[C@@H](O)CC(=O)O)[C@H]21`, the Potency result was “inactive”.

Consider `CCC=CC[C@H]1C(=O)CC[C@@H]1CC(=O)OC`, for which the Potency result was “inactive”.

`COc1cc(N2CCN(C)CC2)ccc1Nc1nc(N)c(C(=O)c2c(Cl)cccc2Cl)s1`: the Potency result was “inactive”.

Regarding `CNc1nc(-c2ccc3c(N)n[nH]c3c2)cc(N2C[C@@H](C(=O)NC3CCCCC3)CC[C@@H]2C)n1`, the Potency result was “inactive”.

For `CCCCCCCCCCCCCC(=O)N[C@H](CO)[C@H](O)c1ccc([N+](=O)[O-])cc1`, the Potency result is “inactive”.

In the case of `COc1cc(C=CC(=O)O)ccc1O`, the Potency entry was “inactive”.

As for `COc1ccc2ccc(=O)oc2c1CC=C(C)C`, the Potency result is “inactive”.

Regarding `CCCCCOC(=O)Nc1nc(=O)n([C@@H]2O[C@H](C)[C@@H](O)C2O)cc1F` (some centres undefined), the Potency entry is “inactive”.

Take `Cc1cc(NC(=O)Nc2ccc(N(C)C)cc2)c2cc(F)cc(F)c2n1`: the Potency result is “inactive”.

With `CC1(C)[C@H]2CC[C@]3(C)[C@@H](C(=O)C=C4[C@@H]5C[C@@](C)(C(=O)O)CC[C@]5(C)CC[C@]43C)[C@@]2(C)CC[C@@H]1O`, the Potency result is “inactive”.

Consider `CCCCC(F)(F)[C@@]1(O)CC[C@H]2[C@H](CC(=O)[C@@H]2CCCCCCC(=O)O)O1`, for which the Potency entry was “inactive”.

As for `c1ccc(CNc2nc(N3CCOc4ccccc43)nc3c2CCCC3)cc1`, the Potency result was “inactive”.

A short description of another experiment: qHTS of pediatric cancer cell lines to identify multiple opportunities for drug repurposing: Primary screen for Rh41 cells (AID 1347108). Also: nearly all actives have a fitted effect of over 70% in size. Particulars: Rh41 rhabdomyosarcoma viability, CellTiter-Glo luminescence, 48 h; series mostly up to 46 µM. Summed up:
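CRCs from 8- or 11-point titrations (lowest final 0.59 nM NPC, 0.78 nM MIPE). Cell viability: CellTiter-Glo after 48 h incubation, 15 min room-temperature development, luminescence imaging.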
With `O[C@@H](COc1cccc2ncccc12)CN1CCN(C2c3ccccc3[C@@H]3[C@H](c4ccccc42)C3(F)F)CC1` (some centres undefined), the Potency is 18.7 µM (active).

As for `COc1c(C)c2c(c(O)c1CC=C(C)CCC(=O)OCCN1CCOCC1)C(=O)OC2`, the Potency entry is “inactive”.

As to `Cc1nc(C(=O)NCC(=O)O)c(O)c2ccc(Oc3ccccc3)cc12`, the Potency entry was “inactive”.

`CN[C@@H](C)[C@H]1[C@H](O)C[C@@]2(C)[C@@H]3CC[C@H]4C(C)(C)[C@@H](NC)CC[C@@]45C[C@@]35CC[C@]12C`: the Potency entry is “inactive”.

Consider `C#C[C@]1(O)CC[C@H]2[C@H]3CCc4cc(OC)ccc4[C@H]3CC[C@@]21C`, for which the Potency entry is “inactive”.

In the case of `O=C(Nc1ncc(SCCN2CCCC2)s1)[C@]1(c2ccc(S(=O)(=O)C3CC3)cc2)C[C@@H]1C1CCCCC1`, the Potency was 18.7 µM (active).

Consider `CNC(=O)c1c(-c2ccc(F)cc2)oc2cc(N(CCO)S(C)(=O)=O)c(C3CC3)cc12`, for which the Potency was 18.7 µM (active).

Turning to `Oc1ccc(C=Cc2cc(O)cc(O)c2)cc1`, the Potency entry is “inactive”.

With `O=C(O)C1=CO[C@@H](O[C@@H]2O[C@H](CO)[C@H](O)[C@H](O)[C@H]2O)[C@@H]2C(CO)=CC[C@H]12`, the Potency entry is “inactive”.

`CC(C)(OCc1nn(Cc2ccccc2)c2ccccc12)C(=O)O`: the Potency entry is “inactive”.

In the case of `COc1ccnc(CS(=O)c2nc3ccc(OC(F)F)cc3[nH]2)c1OC` (centres undefined), the Potency entry is “inactive”.

For the compound `Cc1ccc2c(c1)c1c(n2CCc2ccc(C)nc2)CCN(C)C1`, the Potency result is “inactive”.

Consider `CC[C@H](C=C[C@@H](C)[C@H]1CC[C@H]2[C@@H]3CC=C4C[C@@H](O)CC[C@]4(C)[C@@H]3CC[C@]12C)C(C)C`, for which the Potency result was “inactive”.

With `O=C1C(CCC(O)c2ccc(F)cc2)C(c2ccc(O)cc2)N1c1ccc(F)cc1` (centres undefined), the Potency entry is “inactive”.

With `CN(C)CCOc1ccc(-c2nc(-c3ccc4c(c3)CCC4=NO)c(-c3ccncc3)[nH]2)cc1`, the Potency is 23.5 µM (active).

With `CC[C@H](C)C(=O)O[C@H]1C[C@H](O)C=C2C=C[C@H](C)[C@H](CC[C@@H](O)C[C@@H](O)CC(=O)O)[C@H]21`, the Potency entry is “inactive”.

As to `CCC=CC[C@H]1C(=O)CC[C@@H]1CC(=O)OC`, the Potency result is “inactive”.

With `COc1cc(N2CCN(C)CC2)ccc1Nc1nc(N)c(C(=O)c2c(Cl)cccc2Cl)s1`, the Potency entry was “inactive”.

`CCCCCCCCCCCCCC(=O)N[C@H](CO)[C@H](O)c1ccc([N+](=O)[O-])cc1`: the Potency result was “inactive”.

Regarding `COc1cc(C=CC(=O)O)ccc1O`, the Potency result is “inactive”.

`Cc1cc(NC(=O)Nc2ccc(N(C)C)cc2)c2cc(F)cc(F)c2n1`: the Potency result was “inactive”.

Regarding `CC1(C)[C@H]2CC[C@]3(C)[C@@H](C(=O)C=C4[C@@H]5C[C@@](C)(C(=O)O)CC[C@]5(C)CC[C@]43C)[C@@]2(C)CC[C@@H]1O`, the Potency entry was “inactive”.

(Values after PubChem BioAssay (NCATS).)
